Assay outcomes (PubChem BioAssay)
Compounds with a hit are over-represented: about 21% of the library has one in this group of screens.
Pf growth 96h = P. falciparum growth inhibition at 96 hour, primary screen for plastid delayed-death inhibitors; Potency, µM (top dose mostly 28.7 µM), for the others: at the top dose activity change, negative = inhibition, hits mostly inhibitors; actives 6.9% (n = 320,000); P. falciparum luciferase reporter growth, 96 h; also: potency is read from the fitted curve at half-maximal effect; % is scaled to controls: 0 for no effect and ±100 for the full control effect
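Parasite growth measured via integrated firefly luciferase reporter in P. falciparum. Infected erythrocytes at 2% hematocrit, 0.05% parasitemia final were treated 96 hours at 37 C under 5% CO2, and luminescence was read.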
Cycloheximide cs = counter-screen for Shiga toxin inhibitors: cycloheximide protein synthesis inhibition. cell reporter, cycloheximide protein synthesis inhibition counterscreen. max response, %. actives 12% (n = 300,000). AID 2314; in the data active = max response mostly above about 13%, no sharp cut-off; inactive = mostly below about 14%; also: read at 38.3 µM for the half of the compounds with a filed dose; 0% is about no effect
Pf growth 48h = inhibits P. falciparum growth in the first generation, 48 h; P. falciparum luciferase growth in erythrocytes, 48 h; Potency, µM (titrated, usually from 28.7 µM), for inactives: at the top dose activity change, negative = inhibition, most hits filed as inhibitors; actives 5.9% (n = 310,000); also: potency is read from the fitted curve at half-maximal effect; % is scaled to controls: 0 for no effect and ±100 for the full control effect
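Firefly luciferase activity from engineered P. falciparum reports growth; inhibitors lower the luminescent signal. Cultures contained 2% hematocrit erythrocytes at 0.1% final parasitemia.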
NS1 inh = inhibitors of influenza NS1 protein function; Potency, µM (titrated, usually from 46.1 µM), for inactives: at the highest dose activity, positive = more growth; actives 0.4% (n = 270,000); AID 2326; calls by dose curve; also: potency is read from the fitted curve at half-maximal effect; actives are rising curves; nearly all actives have a fitted effect of over 50% in size
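Growth recovery, yeast-based: influenza A NS1 expressed in S. cerevisiae causes slow growth, and suppressors are detected by OD600. The parent strain without NS1 is used as positive control.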
Shiga toxin inh = Shiga toxin inhibition. Vero cells, Shiga toxin protein synthesis inhibition reporter. inhibition, % at 38.7 µM. actives 9.2% (n = 290,000); in the data active = inhibition mostly above about 28%, no sharp cut-off; inactive = mostly below about 43%; also: 0% is about no effect
Active calls of the source: *; ? = inconclusive; / = no result given; + = active, no number; [ ] = dose if it differs, or a comment. Unless noted, calls follow the shape of the dose curve; as a rule, active = well fitted inhibition curve with a large enough effect; inconclusive = small, poorly fitted or top-dose-only effect, or another doubt; inactive = no such curve, though single readings can be large or run the other way.

SMILES	Pf growth 96h	Cycloheximide cs	Pf growth 48h	NS1 inh	Shiga toxin inh
CC(C)c1ccc(/C=C/C(=O)NCCC2=CCCCC2)cc1	153%	17*	10%	7%	17
Cc1cc(C)n2nc(C(=O)OCC(=O)c3c[nH]c4ccccc34)nc2n1	6%	-4	12%	/	-1
O=C(CN1CCN(S(=O)(=O)c2ccccc2Cl)CC1)NCC1(N2CCOCC2)CCCCC1	?	/	12µM*	/	/
COc1cccc(NC(=O)Cc2c(O)c3ccccc3[nH]c2=O)c1	?	-1	/	-7%	4
O=C(O)c1cccc(N=NN2CCOCC2)c1	-12%	18*	7%	3%	39
COc1ccc2nc(NC(=O)C3CCN(S(=O)(=O)c4cccc5nsnc45)CC3)sc2c1	10µM*	-2	?	?	-3
O=C(N/N=C/c1cc([N+](=O)[O-])ccc1N1CCCCCC1)c1ccccn1	?	16	?	/	31
COC(=O)C1=C(C)NC(C)=C(C(=O)OCCSc2ccccc2)C1C (centres undefined)	/	13*	/	/	23*
COc1ccc(/C=C(\NC(=O)c2ccc(C)cc2)C(=O)Nc2ccc(C(=O)O)cc2)cc1	?	31*	18%	-10%	26
CCOC(=O)c1oc2ccccc2c1CSc1nnnn1-c1ccc(OC)cc1	12µM*	1	5%	3%	-7
COc1ccc(-c2nc3ccc(C(=O)NCC(OC)OC)cc3nc2-c2ccc(OC)c(OC)c2)cc1OC	13%	1	4.1µM*	-4%	-4
Cc1ccc(-c2nn(CCC(=O)O)cc2/C=C\C(=O)c2ccc(Br)cc2)cc1	-4%	16	?	?	-5
CCOC(=O)N1CCN(c2ncnc3c2[nH]c2ccc(OC)cc23)CC1	?	-2	?	-53%	-7
COc1cccc(-n2cnc3sc(C)c(C)c3c2=O)c1	33%	29*	5%	-15%	+
CCOC(=O)C1=C(CN2CCN(C(=O)c3ccco3)CC2)NC(=O)NC1c1ccc(F)cc1 (centres undefined)	33%	8	10µM*	-5%	-3
COc1ccc(/C=C/C(=O)OCC(=O)Nc2ccc(C)cc2)cc1S(=O)(=O)N1CCOCC1	-4%	-3	1%	-7%	11
CCOC(=O)C1(Cc2cccc(F)c2)CCN(Cc2c(C)nn(CC)c2C)CC1	13%	1	16%	-5%	-15
CCn1ccc(C(=O)N2CCOCC2)n1	8%	11	-8%	-2%	-13
Cn1cccc1CNCCc1ccccc1F	2.6µM*	2	-5%	1%	-9
C=CCn1c(=O)c(C(=O)Nc2nnc(C)s2)c(O)c2ccccc21	/	/	/	-69%	/
COC(=O)C1=C(c2ccc(C(C)=O)cc2)C[C@@H]2CC[C@H]1N2C(=O)N1CCC(C)CC1	-9%	/	13µM*	/	/
CCN(CC)S(=O)(=O)c1cccc(-c2nnc(SCCCC(=O)c3ccc(F)cc3)o2)c1	0%	-2	9.3µM*	1%	13
CCOC(=O)/C(C)=C1\NC(C)(C)Cc2ccccc21	?	-1	?	-4%	-1
Cc1ccc(C)c(S(=O)(=O)N2CCN(C(C)C(=O)Nc3ccccc3-c3ccccc3)CC2)c1 (centres undefined)	4.1µM*	3	9.3µM*	21%	-2
Cc1nccn1Cc1ccccc1	37%	1	42%	7%	15
SMILES	Pf growth 96h	Cycloheximide cs	Pf growth 48h	NS1 inh	Shiga toxin inh
CCOC(=O)c1cccc(NC(=O)Nc2ccc(OCC)cc2)c1	?	39*	241%	/	108*
N#CCCN(C(=O)Nc1ccc(Cl)c(Cl)c1)c1ccccc1	?	-2	-16%	-55%	-4
Cc1cc(C)c(S(=O)(=O)N2CCN(C(=O)N(C)C)CC2)c(C)c1	?	-5	22%	7%	16
Cc1nc(NC(=O)c2ccco2)sc1-c1csc(Nc2ccc(Cl)cc2Cl)n1	8.3µM*	12	?	-17%	35
CCCN1CCN(CCCNC(=O)c2ccc(CS(=O)c3ccccc3C)o2)CC1 (centres undefined)	9%	-10	18%	0%	-11
O=C(Nn1cnnc1)c1ccc(Cl)cc1[N+](=O)[O-]	16%	-1	30%	1%	/
CCc1ccc(C2CC(c3cccc(OC)c3)n3nc(N)nc3N2)cc1 (centres undefined)	39%	-2	15%	4%	-6
N#CC1=C(N)Oc2c(c(=O)oc3ccccc23)C1c1ccc(OC(=O)N2CCOCC2)cc1 (centres undefined)	12µM*	9	9.3µM*	-111%	-17
Cc1ccc(S(=O)(=O)N(C)C)cc1NC(=O)c1cc(C(C)(C)C)nn1Cc1ccccc1	7.4µM*	4	?	4%	-2
Cc1cccc(NC(=O)COC(=O)c2cc(C)oc2C)c1	8%	25	3%	/	-2
O=C(Cn1cccc1C(=O)c1ccccc1)NCc1ccccn1	1%	-3	-3%	2%	-18
CN(C)C1(CNC(=O)c2ccc(NS(=O)(=O)c3ccc(Cl)c(Cl)c3)cc2)CCCCC1	13µM*	/	12µM*	/	/
Cc1ccc2nc(CCc3nc4ccc(C)cc4o3)oc2c1	/	5	-5%	-5%	16
CC[C@H](C)[C@H](NC(=O)[C@H](CCC(=O)O)NC(=O)CNC(=O)[C@@H](NC(=O)[C@H](CCC(=O)O)NC(=O)[C@H](CCC(=O)O)NC(=O)[C@H](CC(C)C)NC(=O)CNC(=O)[C@@H]1CCCN1C(=O)[C@H](CCC(=O)O)NC(=O)[C@@H](N)[C@@H](C)O)C(C)C)C(=O)N[C@@H](CCC(=O)O)C(=O)N[C@@H](CCC(N)=O)C(=O)N[C@@H](CCCCN)C(=O)N[C@@H](CCC(N)=O)C(=O)N[C@@H](CC(C)C)C(=O)N[C@@H](CCC(N)=O)C(=O)O	/	-4	/	/	19
O=C(Nc1cccc(S(=O)(=O)N2CCCCC2)c1)C1CCCN1S(=O)(=O)c1ccccc1F (centres undefined)	?	/	10µM*	/	/
Cc1nn(C)cc1C(C(=O)NC1CCCCC1)N(C(=O)c1cnccn1)c1ccc(Oc2ccccc2)cc1 (centres undefined)	-12%	-1	5.9µM*	-13%	-2
COc1ccc(C(=O)C2CCCN(Cc3cccn3-c3ccccn3)C2)cc1F (centres undefined)	-11%	2	9.3µM*	-1%	-14
OCCNCc1cc(Br)ccc1OCc1ccccc1	-9%	-3	-29%	-13%	-7
O=C(CSc1nncs1)NC(=O)Nc1ccc2c(c1)OCCO2	166%	45*	107%	6%	59*
O=C(COC(=O)c1ccco1)Nc1nc2c(F)c(F)c(F)cc2s1	27%	2	40%	-8%	-5
Cc1cccc(C)c1NC(=O)NNC(=O)c1cc(C(C)(C)C)nn1Cc1ccccc1	?	-2	?	3%	2
O=[N+]([O-])c1ccc(N/N=C/c2c[nH]c3ccccc23)c(S(=O)(=O)Nc2ccc(Cl)cc2)c1	/	-4	-16%	7%	-23
COc1cccc(CNC(=O)C2CCN(S(=O)(=O)N3CCC(C)CC3)CC2)c1	13µM*	-2	22%	-8%	-11
CCOc1ccc(NC(=O)Cc2c(O)c3ccccc3[nH]c2=O)cc1	91%	-2	2.9µM*	4%	-13
Cc1cc(C(=O)Nc2cccc(NC(=O)c3ccco3)c2)ccc1[N+](=O)[O-]	?	19*	-3%	5%	27*
Cc1cc[n+](CC(=O)c2ccc(NC(=O)c3ccccc3)cc2)c2ccccc12	?	9	1.7µM*	-1%	11
CCN1C(=O)[C@H]2[C@@H](c3ccc(-c4ccc(F)cc4)c(OC)c3)N[C@@](CC(C)C)(C(=O)OC)[C@H]2C1=O	2.6µM*	/	2.3µM*	/	/
COC(=O)C1=C(c2ccccc2OCc2ccccc2)C[C@@H]2CC[C@H]1N2C(=O)NCCOc1ccc(OC)cc1	1.3µM*	/	9.3µM*	/	/
CCOC(=O)CSc1nc2cc3c(cc2cc1CC)OCCO3	12µM*	1	?	-13%	18
